Targets with a hit are over-represented here; the source holds about 8,800 in all. About 0.5% of all pairs of compound and target were hits.
The targets below were run with C#Cc1cccc(Nc2ncnc3cc(OCCOC)c(OCCOC)cc23)c1 [erlotinib] (assay: log2 fold change, soluble protein after heating vs DMSO (PISA); higher = thermal stabilisation; K562 lysate, 10 uM; active = over 0.2 and 3.5 SD of the protein, either way, in both replicates (recomputed)).
Method in brief: (§1)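 To prepare the extract, K562 pellets were dounce-homogenised in PBS pH 7.4 with 1 mM MgCl2, giving crude material at 1 mg/mL protein. This was treated with 10 μM compound for 30 min, then heated in aliquots for 3 min over 48°C-58°C before pooling and addition of NP-40 to 0.5% at 4°C. Centrifugation at 21,000xg for 90 min left soluble protein in the supernatant, which TMTpro 16plex LC-MS/MS quantified with equalised channel sums. Results are log-two fold changes in thermal stability compared with solvent controls, from duplicates.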
Chain of UniProt Q13586 (Q13586 whole entry, looked up): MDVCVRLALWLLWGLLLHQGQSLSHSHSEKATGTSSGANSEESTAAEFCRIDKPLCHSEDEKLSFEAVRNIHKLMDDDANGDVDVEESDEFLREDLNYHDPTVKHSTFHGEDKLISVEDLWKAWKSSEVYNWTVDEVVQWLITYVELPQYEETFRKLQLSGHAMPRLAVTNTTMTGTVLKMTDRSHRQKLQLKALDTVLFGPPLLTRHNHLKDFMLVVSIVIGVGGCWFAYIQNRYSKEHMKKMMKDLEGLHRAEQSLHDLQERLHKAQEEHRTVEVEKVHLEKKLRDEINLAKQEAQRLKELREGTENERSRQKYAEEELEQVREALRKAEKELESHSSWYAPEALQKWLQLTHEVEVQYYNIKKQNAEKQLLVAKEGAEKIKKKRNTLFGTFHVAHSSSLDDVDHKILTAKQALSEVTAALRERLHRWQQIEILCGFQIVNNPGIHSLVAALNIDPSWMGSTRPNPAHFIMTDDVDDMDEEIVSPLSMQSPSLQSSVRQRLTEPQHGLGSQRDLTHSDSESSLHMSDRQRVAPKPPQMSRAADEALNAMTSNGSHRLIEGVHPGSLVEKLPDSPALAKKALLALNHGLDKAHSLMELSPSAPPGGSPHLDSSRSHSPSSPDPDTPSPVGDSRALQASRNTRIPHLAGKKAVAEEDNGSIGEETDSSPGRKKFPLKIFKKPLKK
Chain of UniProt Q9NZ72 (Q9NZ72 whole entry, looked up): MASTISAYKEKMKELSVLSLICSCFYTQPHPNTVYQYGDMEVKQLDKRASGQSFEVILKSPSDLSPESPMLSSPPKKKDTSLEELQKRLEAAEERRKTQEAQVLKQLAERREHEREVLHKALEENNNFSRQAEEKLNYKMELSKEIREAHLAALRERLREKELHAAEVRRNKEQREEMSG
Chain of UniProt Q13043 (Q13043 whole entry, looked up): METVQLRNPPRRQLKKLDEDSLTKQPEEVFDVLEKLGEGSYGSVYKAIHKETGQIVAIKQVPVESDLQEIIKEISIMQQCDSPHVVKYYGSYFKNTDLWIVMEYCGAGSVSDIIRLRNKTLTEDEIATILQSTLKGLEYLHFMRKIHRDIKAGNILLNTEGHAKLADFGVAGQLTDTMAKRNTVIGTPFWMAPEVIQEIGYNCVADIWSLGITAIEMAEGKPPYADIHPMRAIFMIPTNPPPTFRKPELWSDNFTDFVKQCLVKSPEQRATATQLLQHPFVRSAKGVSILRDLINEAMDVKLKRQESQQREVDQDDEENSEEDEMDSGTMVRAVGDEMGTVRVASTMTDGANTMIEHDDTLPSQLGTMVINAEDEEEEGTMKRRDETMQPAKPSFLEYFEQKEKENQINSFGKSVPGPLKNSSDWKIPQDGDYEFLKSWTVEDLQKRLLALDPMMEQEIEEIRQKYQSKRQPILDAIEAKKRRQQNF
Chain of UniProt Q08AE8 (Q08AE8 whole entry, looked up): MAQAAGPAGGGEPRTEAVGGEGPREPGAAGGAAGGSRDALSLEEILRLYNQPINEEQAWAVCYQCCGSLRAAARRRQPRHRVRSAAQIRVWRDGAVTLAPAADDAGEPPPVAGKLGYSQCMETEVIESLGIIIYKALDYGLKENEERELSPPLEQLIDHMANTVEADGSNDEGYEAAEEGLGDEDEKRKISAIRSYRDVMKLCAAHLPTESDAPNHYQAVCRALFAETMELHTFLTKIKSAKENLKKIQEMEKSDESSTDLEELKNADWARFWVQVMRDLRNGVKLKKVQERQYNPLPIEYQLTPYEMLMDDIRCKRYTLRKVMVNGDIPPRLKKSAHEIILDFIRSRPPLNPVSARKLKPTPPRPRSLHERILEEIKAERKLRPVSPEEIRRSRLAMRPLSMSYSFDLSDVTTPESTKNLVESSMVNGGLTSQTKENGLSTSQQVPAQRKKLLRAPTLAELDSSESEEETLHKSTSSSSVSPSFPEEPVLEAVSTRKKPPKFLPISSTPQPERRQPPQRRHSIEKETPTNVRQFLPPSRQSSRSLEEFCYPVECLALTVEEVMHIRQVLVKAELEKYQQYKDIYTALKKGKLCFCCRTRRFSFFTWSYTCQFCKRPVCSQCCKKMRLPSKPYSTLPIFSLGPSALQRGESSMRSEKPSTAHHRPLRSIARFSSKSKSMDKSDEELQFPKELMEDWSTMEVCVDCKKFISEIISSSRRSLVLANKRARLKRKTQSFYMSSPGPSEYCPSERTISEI
Chain of UniProt Q9Y3B4 (Q9Y3B4 whole entry, looked up): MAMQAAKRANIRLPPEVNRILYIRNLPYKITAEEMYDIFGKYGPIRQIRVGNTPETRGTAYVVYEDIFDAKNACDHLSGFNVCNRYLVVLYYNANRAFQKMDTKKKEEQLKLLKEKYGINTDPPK
Chain of UniProt Q96DI7 (Q96DI7 whole entry, looked up): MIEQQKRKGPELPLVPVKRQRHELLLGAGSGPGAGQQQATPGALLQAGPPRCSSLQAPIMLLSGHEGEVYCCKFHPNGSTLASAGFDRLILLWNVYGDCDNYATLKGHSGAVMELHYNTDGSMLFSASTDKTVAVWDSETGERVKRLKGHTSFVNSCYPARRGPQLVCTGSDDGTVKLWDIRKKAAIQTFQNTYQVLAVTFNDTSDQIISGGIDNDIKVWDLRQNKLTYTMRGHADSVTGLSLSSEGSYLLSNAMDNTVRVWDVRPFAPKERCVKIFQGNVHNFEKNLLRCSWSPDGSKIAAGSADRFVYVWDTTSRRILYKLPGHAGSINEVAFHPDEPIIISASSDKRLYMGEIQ
Chain of UniProt O43805 (O43805 whole entry, looked up): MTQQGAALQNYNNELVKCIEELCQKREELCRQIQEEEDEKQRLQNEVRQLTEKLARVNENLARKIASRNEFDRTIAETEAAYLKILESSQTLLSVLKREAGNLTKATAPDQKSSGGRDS
Chain of UniProt O60504 (O60504 whole entry, looked up): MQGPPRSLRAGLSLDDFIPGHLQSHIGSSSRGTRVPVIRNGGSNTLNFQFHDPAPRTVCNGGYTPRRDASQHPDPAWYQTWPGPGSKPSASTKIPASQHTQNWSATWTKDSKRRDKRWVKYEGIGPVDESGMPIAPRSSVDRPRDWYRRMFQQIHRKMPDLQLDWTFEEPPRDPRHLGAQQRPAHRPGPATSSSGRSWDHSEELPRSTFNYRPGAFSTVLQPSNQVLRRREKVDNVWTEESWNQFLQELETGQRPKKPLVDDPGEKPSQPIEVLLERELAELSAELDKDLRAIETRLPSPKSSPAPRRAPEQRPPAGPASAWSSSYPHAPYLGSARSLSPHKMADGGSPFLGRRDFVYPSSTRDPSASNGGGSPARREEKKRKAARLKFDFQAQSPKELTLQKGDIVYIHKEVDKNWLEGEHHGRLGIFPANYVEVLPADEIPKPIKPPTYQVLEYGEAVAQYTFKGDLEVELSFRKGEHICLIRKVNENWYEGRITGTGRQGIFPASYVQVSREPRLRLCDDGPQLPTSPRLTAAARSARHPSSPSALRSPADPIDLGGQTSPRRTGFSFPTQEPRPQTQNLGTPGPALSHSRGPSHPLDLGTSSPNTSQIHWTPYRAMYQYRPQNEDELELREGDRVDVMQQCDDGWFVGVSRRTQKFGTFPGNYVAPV
Chain of UniProt Q86XK3 (Q86XK3 whole entry, looked up): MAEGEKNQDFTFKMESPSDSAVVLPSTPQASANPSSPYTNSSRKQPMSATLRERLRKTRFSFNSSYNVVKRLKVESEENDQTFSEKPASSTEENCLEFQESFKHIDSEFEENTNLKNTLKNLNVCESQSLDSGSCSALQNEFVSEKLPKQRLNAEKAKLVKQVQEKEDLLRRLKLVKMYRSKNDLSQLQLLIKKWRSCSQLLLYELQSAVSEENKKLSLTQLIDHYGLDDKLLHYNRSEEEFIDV
Chain of UniProt Q9UNE7 (Q9UNE7 whole entry, looked up): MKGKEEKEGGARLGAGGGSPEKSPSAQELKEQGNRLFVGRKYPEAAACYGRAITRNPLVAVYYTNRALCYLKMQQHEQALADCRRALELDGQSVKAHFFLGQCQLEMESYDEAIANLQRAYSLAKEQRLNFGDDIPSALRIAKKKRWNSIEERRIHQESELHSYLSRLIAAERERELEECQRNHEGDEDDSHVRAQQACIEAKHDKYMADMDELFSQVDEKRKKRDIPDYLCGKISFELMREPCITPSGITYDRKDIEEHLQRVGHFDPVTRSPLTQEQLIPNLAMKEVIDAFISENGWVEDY
Chain of UniProt Q01130 (Q01130 whole entry, looked up): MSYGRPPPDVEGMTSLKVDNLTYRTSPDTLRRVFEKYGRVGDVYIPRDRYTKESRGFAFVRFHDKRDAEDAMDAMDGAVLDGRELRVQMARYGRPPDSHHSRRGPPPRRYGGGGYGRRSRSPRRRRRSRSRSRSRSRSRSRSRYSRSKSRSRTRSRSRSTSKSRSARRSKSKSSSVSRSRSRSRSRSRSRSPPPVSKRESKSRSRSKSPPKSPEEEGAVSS
Chain of UniProt Q8N1S5 (Q8N1S5 whole entry, looked up): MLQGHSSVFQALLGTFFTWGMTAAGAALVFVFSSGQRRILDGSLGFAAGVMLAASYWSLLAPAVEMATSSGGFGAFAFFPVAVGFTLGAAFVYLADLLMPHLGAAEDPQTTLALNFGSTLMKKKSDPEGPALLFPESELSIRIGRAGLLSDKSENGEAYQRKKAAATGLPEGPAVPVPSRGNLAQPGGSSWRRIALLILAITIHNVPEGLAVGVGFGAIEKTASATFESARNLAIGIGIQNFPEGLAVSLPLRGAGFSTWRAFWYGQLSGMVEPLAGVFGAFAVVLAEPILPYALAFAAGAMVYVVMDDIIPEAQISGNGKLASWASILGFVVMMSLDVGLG
Chain of UniProt Q16637 (Q16637 whole entry, looked up): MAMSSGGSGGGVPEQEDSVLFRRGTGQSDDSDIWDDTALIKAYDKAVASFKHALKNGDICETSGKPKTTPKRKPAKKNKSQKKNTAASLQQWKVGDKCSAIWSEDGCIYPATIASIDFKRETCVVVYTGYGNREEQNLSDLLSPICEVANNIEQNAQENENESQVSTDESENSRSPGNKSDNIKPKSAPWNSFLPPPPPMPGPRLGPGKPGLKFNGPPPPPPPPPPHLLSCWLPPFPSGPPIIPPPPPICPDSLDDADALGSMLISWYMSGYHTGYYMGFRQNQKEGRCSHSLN
Chain of UniProt Q96EX1 (Q96EX1 whole entry, looked up): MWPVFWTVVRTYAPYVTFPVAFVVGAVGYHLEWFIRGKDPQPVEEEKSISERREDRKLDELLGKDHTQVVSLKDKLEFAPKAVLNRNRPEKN
With SLC27A2 (UniProt O14975) the log2 fold change was -0.025 (inactive).
In the case of SH3BGRL2 (UniProt Q9UJC5), the log2 fold change is reported as 0.007 (inactive).
In the case of STAT2 (UniProt P52630), the log2 fold change is reported as -0.009 (inactive).
With SLC39A11 (UniProt Q8N1S5) the log2 fold change was -0.093 (inactive).
With SYF2 (UniProt O95926) the log2 fold change was 0 (inactive).
For SMC3 (UniProt Q9UQE7), the log2 fold change was -0.01 (inactive).
In the case of SPIRE1 (UniProt Q08AE8), the log2 fold change is reported as -0.062 (inactive).
In the case of SNRNP40 (UniProt Q96DI7), the log2 fold change is reported as 0.025 (inactive).
In the case of STMN3 (UniProt Q9NZ72), the log2 fold change is reported as 0.012 (inactive).
SMN1 (UniProt Q16637) was tested, and the log2 fold change was 0.038 (inactive).
In the case of TARBP1 (UniProt Q13395), the log2 fold change is reported as 0.134 (inactive).
In the case of SKA2 (UniProt Q8WVK7), the log2 fold change is reported as -0.006 (inactive).
For STK4 (UniProt Q13043), the log2 fold change was -0.013 (inactive).
SMG1 (UniProt Q96Q15) was tested, and the log2 fold change was -0.004 (inactive).
With SKA3 (UniProt Q8IX90) the log2 fold change was 0.018 (inactive).
With SFN (UniProt P31947) the log2 fold change was 0.013 (inactive).
In the case of SFR1 isoform 2 (UniProt Q86XK3), the log2 fold change is reported as -0.009 (inactive).
With SOAT1 (UniProt P35610) the log2 fold change was 0.06 (inactive).
SNRPD2 (UniProt P62316) was tested, and the log2 fold change was 0.019 (inactive).
SLC29A2 (UniProt Q14542) was tested, and the log2 fold change was -0.147 (inactive).
With SF3B6 (UniProt Q9Y3B4) the log2 fold change was 0.011 (inactive).
In the case of SMIM12 (UniProt Q96EX1), the log2 fold change is reported as 0.048 (inactive).
SOX5 (UniProt P35711) was tested, and the log2 fold change was -0.169 (inactive).
With SP1 (UniProt P08047) the log2 fold change was -0.012 (inactive).
STUB1 (UniProt Q9UNE7) was tested, and the log2 fold change was 0.05 (inactive).
With STIM1 (UniProt Q13586) the log2 fold change was -0.037 (inactive).
With SNCA (UniProt P37840) the log2 fold change was -0.265 (inactive).
In the case of SSB (UniProt P05455), the log2 fold change is reported as -0.008 (inactive).
In the case of SNRPD3 (UniProt P62318), the log2 fold change is reported as 0.017 (inactive).
SSNA1 (UniProt O43805) was tested, and the log2 fold change was -0.004 (inactive).
For SRSF2 (UniProt Q01130), the log2 fold change was 0.005 (inactive).
In the case of SORBS3 (UniProt O60504), the log2 fold change is reported as -0.01 (inactive).

What follows are targets tested with C/C(=N\NC(=O)C1=CC(=CC=C1)S(=O)(=O)N2CCOCC2)/C3=C(C=CC(=C3)Cl)O in the same assay as above.
Method in brief: as §1
For SLC27A2 (UniProt O14975), the log2 fold change was 0.478 (active).
SH3BGRL2 (UniProt Q9UJC5) was tested, and the log2 fold change was -0.109 (inactive).
STAT2 (UniProt P52630) was tested, and the log2 fold change was 0.033 (inactive).
In the case of SLC39A11 (UniProt Q8N1S5), the log2 fold change is reported as 0.116 (inactive).
With SYF2 (UniProt O95926) the log2 fold change was 0.043 (inactive).
SMC3 (UniProt Q9UQE7) was tested, and the log2 fold change was 0.018 (inactive).
In the case of SPIRE1 (UniProt Q08AE8), the log2 fold change is reported as 0.054 (inactive).
With SNRNP40 (UniProt Q96DI7) the log2 fold change was 0.046 (inactive).
In the case of STMN3 (UniProt Q9NZ72), the log2 fold change is reported as 0.01 (inactive).
For SMN1 (UniProt Q16637), the log2 fold change was 0.009 (inactive).
With TARBP1 (UniProt Q13395) the log2 fold change was 0.047 (inactive).
SKA2 (UniProt Q8WVK7) was tested, and the log2 fold change was -0.058 (inactive).
With STK4 (UniProt Q13043) the log2 fold change was -0.15 (inactive).
In the case of SMG1 (UniProt Q96Q15), the log2 fold change is reported as -0.031 (inactive).
With SKA3 (UniProt Q8IX90) the log2 fold change was -0.081 (inactive).
For SFN (UniProt P31947), the log2 fold change was -0.239 (inactive).
In the case of SFR1 isoform 2 (UniProt Q86XK3), the log2 fold change is reported as -0.019 (inactive).
SOAT1 (UniProt P35610) was tested, and the log2 fold change was -0.007 (inactive).
For SNRPD2 (UniProt P62316), the log2 fold change was 0.005 (inactive).
SLC29A2 (UniProt Q14542) was tested, and the log2 fold change was 0.016 (inactive).
SF3B6 (UniProt Q9Y3B4) was tested, and the log2 fold change was 0.047 (inactive).
SMIM12 (UniProt Q96EX1) was tested, and the log2 fold change was -0.105 (inactive).
In the case of SOX5 (UniProt P35711), the log2 fold change is reported as 0.08 (inactive).
For SP1 (UniProt P08047), the log2 fold change was -0.04 (inactive).
With STUB1 (UniProt Q9UNE7) the log2 fold change was 0.024 (inactive).
In the case of STIM1 (UniProt Q13586), the log2 fold change is reported as 0.089 (inactive).
With SNCA (UniProt P37840) the log2 fold change was -0.037 (inactive).
For SSB (UniProt P05455), the log2 fold change was 0.007 (inactive).
In the case of SNRPD3 (UniProt P62318), the log2 fold change is reported as 0.021 (inactive).
SSNA1 (UniProt O43805) was tested, and the log2 fold change was -0.04 (inactive).
SRSF2 (UniProt Q01130) was tested, and the log2 fold change was 0.041 (inactive).
For SORBS3 (UniProt O60504), the log2 fold change was 0.028 (inactive).

What follows are targets tested with C1=CC(=CC=C1C2=NC3=C(N2)C=C(C=C3)C(=O)N)OC4=CC=C(C=C4)Cl in the same assay as above.
Method in brief: as §1
In the case of SLC27A2 (UniProt O14975), the log2 fold change is reported as -0.122 (inactive).
In the case of SH3BGRL2 (UniProt Q9UJC5), the log2 fold change is reported as 0.035 (inactive).
STAT2 (UniProt P52630) was tested, and the log2 fold change was -0.102 (inactive).
In the case of SLC39A11 (UniProt Q8N1S5), the log2 fold change is reported as -0.047 (inactive).
With SYF2 (UniProt O95926) the log2 fold change was 0.037 (inactive).
For SMC3 (UniProt Q9UQE7), the log2 fold change was -0.004 (inactive).
In the case of SPIRE1 (UniProt Q08AE8), the log2 fold change is reported as -0.032 (inactive).
SNRNP40 (UniProt Q96DI7) was tested, and the log2 fold change was -0.03 (inactive).
In the case of STMN3 (UniProt Q9NZ72), the log2 fold change is reported as -0.003 (inactive).
With SMN1 (UniProt Q16637) the log2 fold change was 0.042 (inactive).
With TARBP1 (UniProt Q13395) the log2 fold change was -0.02 (inactive).
For SKA2 (UniProt Q8WVK7), the log2 fold change was 0.014 (inactive).
For STK4 (UniProt Q13043), the log2 fold change was -0.033 (inactive).
In the case of SMG1 (UniProt Q96Q15), the log2 fold change is reported as -0.046 (inactive).
For SKA3 (UniProt Q8IX90), the log2 fold change was 0.02 (inactive).
In the case of SFN (UniProt P31947), the log2 fold change is reported as -0.006 (inactive).
SFR1 isoform 2 (UniProt Q86XK3) was tested, and the log2 fold change was 0.067 (inactive).
In the case of SOAT1 (UniProt P35610), the log2 fold change is reported as -0.042 (inactive).
With SNRPD2 (UniProt P62316) the log2 fold change was 0.058 (inactive).
For SLC29A2 (UniProt Q14542), the log2 fold change was -0.04 (inactive).
In the case of SF3B6 (UniProt Q9Y3B4), the log2 fold change is reported as 0 (inactive).
For SMIM12 (UniProt Q96EX1), the log2 fold change was -0.024 (inactive).
SOX5 (UniProt P35711) was tested, and the log2 fold change was 0.025 (inactive).
For SP1 (UniProt P08047), the log2 fold change was 0.053 (inactive).
STUB1 (UniProt Q9UNE7) was tested, and the log2 fold change was -0.034 (inactive).
In the case of STIM1 (UniProt Q13586), the log2 fold change is reported as -0.014 (inactive).
With SNCA (UniProt P37840) the log2 fold change was 0.098 (inactive).
For SSB (UniProt P05455), the log2 fold change was -0.014 (inactive).
For SNRPD3 (UniProt P62318), the log2 fold change was 0.016 (inactive).
In the case of SSNA1 (UniProt O43805), the log2 fold change is reported as -0.013 (inactive).
In the case of SRSF2 (UniProt Q01130), the log2 fold change is reported as 0.026 (inactive).
In the case of SORBS3 (UniProt O60504), the log2 fold change is reported as 0.021 (inactive).
